Potency and outcome data for 26 compounds are collected here from PubChem BioAssay (NCATS).

A number with no mark means an inactive call. Results filed as inconclusive are left out. The source made the active and inactive calls. Unless noted, the call rests on the fitted dose curve; in most records, active means well fitted curve in the direction sought with a large enough effect; inconclusive means small, poorly fitted or top-dose-only effect, or another doubt; inactive means no such curve, though single readings can be large; an effect the other way counts as inactive or inconclusive.

One assay concerns the target Furin (Homo sapiens) (UniProt P09958). In words: Furin counterscreen qHTS for Zika virus inhibitors (AID 1347149). Further: nearly all actives have a fitted effect of over 70% in size. Further: potency means the concentration at half of the fitted maximal effect. Put shortly: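 Fluorogenic cleavage of BOC-RVRR-AMC (2 microM final, Km ~15 µM) was monitored (ex 340, em 450 nm) at 37C after 15 min RT preincubation of 5 nM furin with compounds in HEPES pH 7.0 buffer with CaCl2 and Triton X-100. Percent inhibition was fitted to a 4-parameter Hill curve.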

Assay [1] is described as follows: Confirmatory screen GU Rhodamine qHTS for Zika virus inhibitors qHTS (AID 1347157). Further: nearly all actives have a fitted effect of over 70% in size. Further: potency means the concentration at half of the fitted maximal effect. Put shortly: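 Noncovalent NS2B hydrophilic domain/NS3 protease complex (25 nM final) in 10 mM Tris-HCl pH 8.0, 0.01% Tween 20, preincubated 15 min with compounds (up to 114 microM), then 1.5 microM Rhodamine110 substrate. Fluorescence change over 15 min fitted to 4-parameter Hill.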
On the technique in general: Quantitative high-throughput screening tests each substance at several concentrations.

A short description of assay [2]: Confirmatory screen NINDS Rhodamine qHTS for Zika virus inhibitors (AID 1347161). Further: nearly all actives have a fitted effect of over 60% in size. Further: potency means the concentration at half of the fitted maximal effect. Put shortly: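 Each compound, titrated, sat 15 min with 25 nM linked protease before 1.5 microM Rhodamine110 substrate went in. Fluorescence gain over the next 15 min, in pH 8.0 Tris with Tween 20, gave Hill-fitted curves.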
Assay [3] can be described thus: Tertiary RLuc qRT-PCR qHTS assay for Zika virus inhibitors (AID 1347169). Further: top concentration of the series differs between compounds; nearly all actives have a fitted effect of over 55% in size. Put shortly:
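Orthogonal cell-based infection assay using recombinant ZIKV-RLuc (Cambodian) in Vero cells; compound added prior to virus at MOI 1-2. Incubation lasts 48-72 hrs at 37 degrees C before live-cell Renilla substrate is added and luminescence measured.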
(In general: Real-time PCR tracks product formation cycle by cycle.)

Assay [4] has as its system Zika virus NS2B-NS3 protease (linked). Kind of assay: 384 well plate NINDS AMC confirmatory qHTS for Zika virus inhibitors (AID 1347163). Further: nearly all actives have a fitted effect of over 50% in size. Further: potency means the concentration at half of the fitted maximal effect. Put shortly:
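Linked protease 5/30/60 nM final; cpds up to 1 mM final, ~15 min preinc. Substrate Ac-VKTGKR-AMC 30 microM final. RT, dark, 25 min; FI ex 355/em 460; normalized to no-enzyme/no-inhibitor ctrls.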

Assay [5] deals with Zika virus NS2B-NS3 protease (linked construct). In words: 384 well plate NINDS Rhodamine confirmatory qHTS for Zika virus inhibitors (AID 1347164). Further: nearly all actives have a fitted effect of over 65% in size. Further: potency means the concentration at half of the fitted maximal effect. Put shortly:
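Compounds are incubated about 15 minutes with linked protease (5, 30 or 60 nM final). Rhodamine 110-tagged Ac-LKRR substrate (10 microM final) is added and fluorescence measured after 25 minutes.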

Assay [6] concerns the target Calcium and integrin-binding protein 1 (Homo sapiens) (UniProt Q99828). Kind of assay: Primary qHTS for Identification of Calcium Integrin Binding Protein 1 (CIB1) Competitor (AID 1508620). Further: top concentration of the series differs between compounds. In short, it runs like this: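 Fluorescence polarization competition: GST-tagged CIB1 (1 uM final) preincubated with compound 15 min at room temperature, then FITC-labelled alphaIIb peptide (100 nM final) added. After 15 min at room temperature, polarization read at Ex 480/Em 540.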

Assay [7] in a line: ZIKV-mCherry secondary qHTS for Zika virus inhibitors (AID 1347158). Further: top concentration of the series differs between compounds. Put shortly: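 Vero cells, 5,000/well, plated overnight at 37 °C, then compound added and infected with recombinant ZIKV-mCherry at MOI 1 for 48-72 h. PFA-fixed, Hoechst nuclear stain, high-content imaging; cells with mCherry intensity above 450 RFU scored infected, reported as percent infection.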
The nature of assay [8]: Primary qHTS for small molecule stabilizers of the endoplasmic reticulum resident proteome: Secreted ER Calcium Modulated Protein (SERCaMP) assay (AID 1508630). Put shortly:
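GLuc-SERCaMP-expressing SH-SY5Y cells, pretreated 16 h with compound, are challenged with thapsigargin to empty ER calcium stores; after 4 h, coelenterazine is added directly to the medium and luminescence is imaged.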

Assay [9] addresses Cytochrome P450 2D6 (Homo sapiens) (UniProt P10635). In words: Cytochrome P450 family 2 subfamily D member 6 (CYP2D6) small molecule antagonists: luciferase biochemical (cell-free) qHTS assay (AID 1645840; active means well fitted curve in the direction sought with a large enough effect in the repeat runs; an effect the other way counts as inactive or inconclusive; further: potency means the concentration at half of the fitted maximal effect; nearly all actives have a fitted effect of over 55% in size). In short, it runs like this:
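P450-Glo luminescent screen: recombinant CYP2D6 enzyme–proluciferin substrate mix preincubated with compound 10 min at room temperature, then NADPH regeneration added for 1 h at room temperature. Detection reagent added for 20 min; luciferin light read as relative luminescence units.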

In assay [10] the target is Cytochrome P450 2C9 (Homo sapiens) (UniProt P11712). Kind of assay: Cytochrome P450 family 2 subfamily C member 9 (CYP2C9) small molecule antagonists: luciferase biochemical (cell-free) qHTS assay (AID 1645842; active means well fitted curve in the direction sought with a large enough effect in the repeat runs; an effect the other way counts as inactive or inconclusive; further: potency means the concentration at half of the fitted maximal effect; nearly all actives have a fitted effect of over 55% in size). Put shortly:
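Luminescence, after 20 min with luciferin detection reagent, reflected CYP2C9 turnover during a 1 h NADPH-driven reaction at 37C. Enzyme-substrate mix contained 0.4% bovine serum albumin and was preincubated with compound 10 min at room temperature.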

The nature of assay [11]: Confirmation and Secondary Assay for Modulators of Hemoglobin Beta Chain Splicing at IVS2 654 locus (AID 910).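 Further: HeLa cells stably carrying EGFP split by mutant beta-globin IVS2-654 intron.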 In short, it runs like this: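 HeLa cells stably expressing EGFP interrupted by β-globin IVS2-654 intron, seeded overnight in Opti-MEM/2% FCS, then treated 2 days at 37 °C. Restored splicing read as total peak GFP intensity per well by laser scanning cytometry (488 nm excitation, 500–520 nm emission); 500 nM antisense PNA as control.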

Assay [12] is described as follows: Confirmation and Secondary Assay for Modulators of Hemoglobin Beta Chain Splicing at IVS2 705 locus (AID 930).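 Further: HeLa cells stably expressing the EGFP-705 splicing reporter; GFP fluorescence per well restored by corrected splicing of the IVS2-705 intron in EGFP; series mostly up to about 46 µM.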 Put shortly:
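Assay measures total GFP intensity per well in HeLa EGFP-705 cells after 2 days with compound; mis-splicing normally truncates EGFP, so fluorescence indicates corrected splicing.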

Assay [13] has as its target Ubiquitin carboxyl-terminal hydrolase 1 (Homo sapiens) (UniProt O94782). In words: Inhibitors of USP1/UAF1: Pilot qHTS (AID 504865).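 Further: rhodamine fluorescence freed from ubiquitin-rhodamine substrate followed over time; top concentration of the series differs between compounds; nearly all actives have a fitted effect of over 35% in size.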 Put shortly:
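Kinetic fluorescence assay: 1nM USP1/UAF1, 15 min compound preincubation, then 150nM Ub-Rho; 480/540 nm.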

Calcium and integrin-binding protein 1 (Homo sapiens), sequence (Q99828 whole entry, looked up): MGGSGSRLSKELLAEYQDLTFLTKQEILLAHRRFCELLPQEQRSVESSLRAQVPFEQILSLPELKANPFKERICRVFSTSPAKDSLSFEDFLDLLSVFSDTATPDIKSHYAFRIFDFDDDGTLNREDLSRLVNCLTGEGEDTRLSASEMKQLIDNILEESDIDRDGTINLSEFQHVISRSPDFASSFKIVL
Furin (Homo sapiens), sequence (P09958 whole entry, looked up): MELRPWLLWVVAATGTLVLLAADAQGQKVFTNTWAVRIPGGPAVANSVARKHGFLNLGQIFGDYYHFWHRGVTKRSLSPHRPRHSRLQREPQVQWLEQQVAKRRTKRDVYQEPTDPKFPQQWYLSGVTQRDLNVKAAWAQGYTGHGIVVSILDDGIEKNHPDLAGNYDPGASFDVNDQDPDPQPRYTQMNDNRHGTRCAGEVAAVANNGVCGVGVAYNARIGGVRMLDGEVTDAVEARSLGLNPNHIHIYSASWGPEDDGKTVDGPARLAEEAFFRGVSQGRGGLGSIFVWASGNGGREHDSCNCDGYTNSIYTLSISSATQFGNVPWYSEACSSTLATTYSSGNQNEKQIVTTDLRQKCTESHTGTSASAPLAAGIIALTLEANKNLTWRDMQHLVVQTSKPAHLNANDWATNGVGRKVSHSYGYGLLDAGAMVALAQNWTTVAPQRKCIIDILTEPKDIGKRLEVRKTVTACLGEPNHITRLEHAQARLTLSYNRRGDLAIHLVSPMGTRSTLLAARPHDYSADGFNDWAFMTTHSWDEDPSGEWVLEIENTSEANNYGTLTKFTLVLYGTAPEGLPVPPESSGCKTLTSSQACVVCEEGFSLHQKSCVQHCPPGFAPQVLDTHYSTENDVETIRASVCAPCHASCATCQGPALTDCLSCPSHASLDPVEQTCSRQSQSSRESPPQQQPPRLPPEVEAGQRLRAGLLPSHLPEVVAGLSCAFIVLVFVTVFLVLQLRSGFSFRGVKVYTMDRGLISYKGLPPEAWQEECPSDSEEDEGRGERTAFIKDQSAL
Cytochrome P450 2D6 (Homo sapiens), sequence (P10635 whole entry, looked up): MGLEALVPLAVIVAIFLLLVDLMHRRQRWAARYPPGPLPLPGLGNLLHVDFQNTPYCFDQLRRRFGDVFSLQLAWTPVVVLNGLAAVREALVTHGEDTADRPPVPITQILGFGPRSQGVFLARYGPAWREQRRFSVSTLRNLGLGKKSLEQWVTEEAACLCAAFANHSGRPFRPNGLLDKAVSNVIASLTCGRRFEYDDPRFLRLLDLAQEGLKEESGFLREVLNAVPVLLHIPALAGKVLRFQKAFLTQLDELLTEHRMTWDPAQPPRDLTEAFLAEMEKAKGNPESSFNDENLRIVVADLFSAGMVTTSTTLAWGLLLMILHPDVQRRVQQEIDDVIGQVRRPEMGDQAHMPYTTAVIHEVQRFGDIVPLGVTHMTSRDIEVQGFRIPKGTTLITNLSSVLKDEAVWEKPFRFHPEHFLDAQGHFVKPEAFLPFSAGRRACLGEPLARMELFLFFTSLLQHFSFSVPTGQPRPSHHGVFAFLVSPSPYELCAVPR
Cytochrome P450 2C9 (Homo sapiens), sequence (P11712 whole entry, looked up): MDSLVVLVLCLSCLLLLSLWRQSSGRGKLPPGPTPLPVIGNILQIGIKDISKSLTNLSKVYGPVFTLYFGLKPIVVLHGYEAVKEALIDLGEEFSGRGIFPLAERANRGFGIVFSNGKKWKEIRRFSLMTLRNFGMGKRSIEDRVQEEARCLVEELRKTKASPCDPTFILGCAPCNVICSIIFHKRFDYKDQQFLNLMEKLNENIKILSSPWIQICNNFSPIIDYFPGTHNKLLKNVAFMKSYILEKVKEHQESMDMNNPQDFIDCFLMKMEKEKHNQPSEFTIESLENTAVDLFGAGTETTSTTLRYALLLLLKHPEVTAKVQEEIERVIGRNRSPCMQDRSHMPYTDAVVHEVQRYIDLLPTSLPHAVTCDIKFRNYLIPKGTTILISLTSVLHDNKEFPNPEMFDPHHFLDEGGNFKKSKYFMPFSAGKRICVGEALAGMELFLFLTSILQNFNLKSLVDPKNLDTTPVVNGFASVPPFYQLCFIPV
Ubiquitin carboxyl-terminal hydrolase 1 (Homo sapiens), sequence (O94782 whole entry, looked up): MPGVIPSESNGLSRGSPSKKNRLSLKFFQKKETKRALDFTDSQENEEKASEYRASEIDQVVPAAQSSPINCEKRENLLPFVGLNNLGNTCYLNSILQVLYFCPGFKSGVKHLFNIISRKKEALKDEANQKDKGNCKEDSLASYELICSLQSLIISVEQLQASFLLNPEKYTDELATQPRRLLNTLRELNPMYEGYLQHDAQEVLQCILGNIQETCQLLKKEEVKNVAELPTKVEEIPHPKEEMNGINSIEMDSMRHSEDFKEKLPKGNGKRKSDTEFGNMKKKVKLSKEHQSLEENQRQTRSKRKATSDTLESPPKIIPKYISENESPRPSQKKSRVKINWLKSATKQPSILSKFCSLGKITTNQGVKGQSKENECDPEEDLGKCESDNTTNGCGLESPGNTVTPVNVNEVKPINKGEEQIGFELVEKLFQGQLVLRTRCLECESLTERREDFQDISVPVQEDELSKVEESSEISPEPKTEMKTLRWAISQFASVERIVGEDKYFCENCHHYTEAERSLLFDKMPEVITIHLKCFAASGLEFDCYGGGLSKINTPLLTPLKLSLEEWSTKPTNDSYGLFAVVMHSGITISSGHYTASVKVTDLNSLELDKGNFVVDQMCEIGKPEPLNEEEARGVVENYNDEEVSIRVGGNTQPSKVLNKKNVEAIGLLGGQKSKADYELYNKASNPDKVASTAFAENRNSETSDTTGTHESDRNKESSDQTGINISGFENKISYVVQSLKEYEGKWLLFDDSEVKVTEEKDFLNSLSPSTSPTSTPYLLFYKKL

Take `O=C(CNC(=O)c1ccc(Cl)cc1)OCc1cc(=O)n2nc(C3CCCCC3)sc2n1`: the Potency entry (in the assay with Furin (Homo sapiens); in [1]; in assay [2]; in [3]) was “inactive” throughout.

For `O=C(O)c1ccc(NC(=O)c2cn(-c3ccccc3)nc2-c2ccc(Br)cc2)cc1`, in the assay with Furin (Homo sapiens), the Potency entry is “inactive”. For the same compound, the Potency in [1] is 8.91 µM (active); in assay [4], 44.7 µM (active); in assay [5], 35.5 µM (active).

`COc1ccc(S(=O)(=O)c2c(Nc3cccc(Cl)c3)sc(C(=O)c3ccccc3)c2N)cc1`: the Potency with Furin (Homo sapiens) is 52.7 µM (active). Also, the Potency entry in assay [1], in assay [2] and in assay [3] was “inactive” in each case.

With `O=C(OCC#CCSc1nnc(-c2cccc3ccccc23)o1)c1ccc(SC(F)(F)F)cc1`, the Potency with Furin (Homo sapiens) is 52.7 µM (active). Besides, the Potency result in [1], in assay [2] and in assay [3] was “inactive” throughout. Also, the result in assay [6] was inactive.

With `O=C(CSc1nnc(-c2cccc([S+](=O)([O-])NC3CCCC3)c2)n1-c1ccc(F)cc1)Nc1ccc(C(=O)O)cc1`, the Potency result (in the assay with Furin (Homo sapiens); in assay [1]; in assay [2]; in assay [3]) was “inactive” throughout.

With `O=C(OCC#CCSc1nnc(-c2cccc3ccccc23)o1)c1ccc(OC(F)F)cc1`, in the assay with Furin (Homo sapiens), the Potency is 41.8 µM (active). In addition, the Potency entry in assay [1] and in [2] was “inactive” throughout. For the same compound, the outcome in assay [6] was inactive.

In the case of `COC(=O)c1ccccc1NC(=O)CSc1nc(-c2ccccc2)cc(C(F)(F)F)n1`, the Potency entry (in the assay with Furin (Homo sapiens); in [1]; in assay [2]; in [3]) was “inactive” in each case.

For the compound `O=C(OCc1cccc(C(F)(F)F)c1)c1ccc(-c2nnn(Cc3ccc(F)cc3)n2)cc1`, the Potency result (with Furin (Homo sapiens); in assay [1]; in assay [2]; in [3]) was “inactive” each time.

With `O=S(=O)(Nc1ccc(O)c(NS(=O)(=O)c2ccccc2)c1)c1ccccc1`, the Potency entry (in the assay with Furin (Homo sapiens); in assay [1]; in assay [3]) was “inactive” throughout. In addition, the result in [6] was inactive.

As for `Cc1cc(S(=O)(=O)Nc2ccc(C(=O)O)cc2)c(C)c(S(=O)(=O)c2ccc(Cl)cc2)c1`, the Potency entry (with Furin (Homo sapiens); in assay [7]; in [3]) was “inactive” in each case. The Potency was 44.7 µM (active) in assay [2] and 141 µM (active) in [5].

For `Cc1cc(=O)c2c(O)c3c(O)cc(O)c4c5c(O)cc(O)c6c(O)c7c(=O)cc(C)c8c1c2c(c34)c(c65)c78`, the Potency entry (with Furin (Homo sapiens); in assay [1]; in assay [3]; in assay [8]) was “inactive” throughout.

For the compound `Cc1ccc(-c2nnc(Nc3ccc(Br)cc3)c3ccccc23)cc1S(=O)(=O)NCc1nc2ccccc2[nH]1`, the Potency with Furin (Homo sapiens) was 52.7 µM (active); in assay [9], 3.38 µM (active); in assay [10] it was 0.849 µM (active). Moreover, the Potency entry in assay [7], in assay [4] and in assay [5] was “inactive” throughout.

`O=C(OCC#CCSc1nnc(-c2cccc3ccccc23)o1)c1ccc(Cl)c(C(F)(F)F)c1`: the values for the Potency (with Furin (Homo sapiens); in [1]) were 52.7 µM (active) and 25.1 µM (active), respectively. Moreover, the Potency result in [3] was “inactive”.

As for `O=C(Nc1cccc(C(=O)OCc2cc(=O)n3nc(C4CC4)sc3n2)c1)c1ccc(F)cc1`, the Potency result (in the assay with Furin (Homo sapiens); in [7]; in assay [3]) was “inactive” each time. In addition, the values for the Potency in assay [2] and in assay [4] were 31.6 µM (active) and 89.1 µM (active), respectively.

For `COC(=O)c1ccc(NC(=O)CSc2ncc3c(n2)-c2cc(Cl)ccc2N(Cc2ccccc2)S3(=O)=O)cc1`, the Potency with Furin (Homo sapiens) is 83.5 µM (active). For the same compound, the Potency entry in assay [7] and in assay [4] was “inactive” each time.

Consider `CC(C)c1nn2c(=O)cc(COC(=O)c3ccc(NC(=O)CCc4ccccc4)cc3)nc2s1`, for which the Potency result (in the assay with Furin (Homo sapiens); in assay [1]; in assay [3]) was “inactive” throughout.

On to `CC(C)c1ccc(NC(=O)c2ccc3oc(=O)c(S(=O)(=O)c4ccc(F)cc4)cc3c2)cc1`, for which the Potency entry (in the assay with Furin (Homo sapiens); in [7]; in assay [4]) was “inactive” throughout. For the same compound, the Potency in assay [2] was 56.2 µM (active).

Regarding `Fc1cc(C2=Nn3c(COc4ccc(Cl)cc4Cl)nnc3S/C2=C\c2ccc(-c3ccc(Cl)cc3)o2)c(Cl)cc1Cl`, the Potency entry (in the assay with Furin (Homo sapiens); in [7]; in assay [5]) was “inactive” each time. The Potency in assay [4] was 158 µM (active).

`NC(Cc1cc(I)c(Oc2ccc(O)c(I)c2)c(I)c1)C(=O)O` (stereo not drawn): the call in assay [11] and in [12] was inactive. Besides, the Potency entry (in [13]; with Furin (Homo sapiens); in assay [1]; in assay [3]) was “inactive” throughout.

`CCCCc1nn2c(=O)cc(COC(=O)c3ccc(NC(=O)c4cccc(OC)c4)cc3)nc2s1`: the Potency in the assay with Furin (Homo sapiens) is 41.8 µM (active). The Potency entry in assay [1] and in assay [3] was “inactive” in each case.

On to `CCOC(=O)c1cccc(NC(=O)CSc2ncc3c(n2)-c2ccc(Cl)cc2N(Cc2ccccc2)S3(=O)=O)c1`, for which the Potency entry (with Furin (Homo sapiens); in assay [7]; in [4]) was “inactive” in each case.

On to `Cc1cccc(C(=O)Nc2ccc(C(=O)OCc3cc(=O)n4nc(C5CC5)sc4n3)cc2)c1`, for which the Potency in the assay with Furin (Homo sapiens) is 26.4 µM (active). The Potency entry in assay [7], in [4] and in assay [3] was “inactive” in each case.

On to `COc1ccc(Nc2nnc(-c3ccc(C)c(S(=O)(=O)NCc4nc5ccccc5[nH]4)c3)c3ccccc23)cc1`, for which the Potency entry (with Furin (Homo sapiens); in assay [1]) was “inactive” throughout. Besides, the results for the Potency in [9] and in assay [10] were 4.25 µM (active) and 7.56 µM (active), respectively.

On to `COc1ccc(C(=O)Nc2cccc(C(=O)OCc3cc(=O)n4c5c(sc4n3)CCCC5)c2)cc1`, for which the Potency in the assay with Furin (Homo sapiens) is 66.3 µM (active). Moreover, the Potency entry in assay [1] and in [3] was “inactive” each time.

As to `Cc1csc2nc(COC(=O)c3ccccc3NC(=O)c3ccc(C(C)(C)C)cc3)cc(=O)n12`, the Potency with Furin (Homo sapiens) is 37.3 µM (active). The Potency result in [1] and in assay [3] was “inactive” throughout.

With `CC(C)c1nn2c(=O)cc(COC(=O)c3ccc(NC(=O)c4ccccc4Cl)cc3)nc2s1`, the Potency result (with Furin (Homo sapiens); in assay [1]; in assay [3]) was “inactive” each time.
